# Assay results reported in PubChem BioAssay (NCATS).
# Unmarked numbers belong to inactive results. Records with an inconclusive call do not appear. A call without a number means that no potency is given here. Active and inactive are the calls of the source. Unless noted, calls come from the whole dose curve; as a rule, active = well fitted curve in the direction sought with a large enough effect; inconclusive = small, poorly fitted or top-dose-only effect, or another doubt; inactive = no such curve, though single readings can be large; an effect the other way counts as inactive or inconclusive. Positions of bridges follow the written chain, without caps; N, C: chain ends. Non-standard residues stand in square brackets, D forms with d. Residues, ends and D or L forms follow the SMILES beside them. ξ: configuration not given here. *: point of attachment. ξDab(CH2SO3H) = NC(CCNCS(=O)(=O)O)C(=O)O; Octanoyl(6-Me) = CCC(C)CCCCC(=O)*; Dab = NCC[CH](N)C(=O)O
# Legend:
# Furin (Homo sapiens) = Furin (Homo sapiens) (UniProt P09958); assay: Furin counterscreen qHTS for Zika virus inhibitors (AID 1347149); note: nearly all actives have a fitted effect of over 70% in size; note: potency is the fitted concentration of half-maximal effect
# Sequence of Furin (Homo sapiens) (P09958 whole entry, looked up): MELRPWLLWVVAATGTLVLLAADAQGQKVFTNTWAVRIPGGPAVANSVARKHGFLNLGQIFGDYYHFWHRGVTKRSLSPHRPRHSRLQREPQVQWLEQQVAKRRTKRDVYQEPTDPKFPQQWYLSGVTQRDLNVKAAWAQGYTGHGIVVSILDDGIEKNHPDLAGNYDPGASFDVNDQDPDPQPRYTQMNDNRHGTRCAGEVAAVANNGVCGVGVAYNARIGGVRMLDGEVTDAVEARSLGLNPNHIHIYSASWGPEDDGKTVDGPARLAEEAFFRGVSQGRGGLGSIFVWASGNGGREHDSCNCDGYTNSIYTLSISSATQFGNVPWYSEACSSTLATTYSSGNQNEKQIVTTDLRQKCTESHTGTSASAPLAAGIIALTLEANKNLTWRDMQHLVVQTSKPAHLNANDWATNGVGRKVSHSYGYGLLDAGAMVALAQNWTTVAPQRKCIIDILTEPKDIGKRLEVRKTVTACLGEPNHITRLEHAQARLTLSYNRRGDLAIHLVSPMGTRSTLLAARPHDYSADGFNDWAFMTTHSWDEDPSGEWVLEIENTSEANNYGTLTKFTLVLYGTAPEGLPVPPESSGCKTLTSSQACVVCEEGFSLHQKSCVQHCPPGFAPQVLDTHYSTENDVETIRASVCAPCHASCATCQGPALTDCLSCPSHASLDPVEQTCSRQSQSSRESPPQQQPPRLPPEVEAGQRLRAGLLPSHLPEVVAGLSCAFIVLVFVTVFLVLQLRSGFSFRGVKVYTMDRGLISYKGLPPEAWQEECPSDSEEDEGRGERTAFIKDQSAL
# Procedure, shortened: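 Fluorogenic cleavage of BOC-RVRR-AMC (2 microM final, Km ~15 µM) was monitored (ex 340, em 450 nm) at 37C after 15 min RT preincubation of 5 nM furin with compounds in HEPES pH 7.0 buffer with CaCl2 and Triton X-100. Percent inhibition was fitted to a 4-parameter Hill curve.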
# [1] = ZIKV-mCherry secondary qHTS for Zika virus inhibitors (AID 1347158); note: top concentration of the series differs between compounds
# Procedure, shortened: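 After overnight seeding at 37 °C, Vero cells receive compound and then ZIKV-mCherry (MOI 1). Following 48-72 h infection, cells are fixed, counterstained with Hoechst, and imaged; percent infected cells is derived from an mCherry intensity cut-off of 450 RFU.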
# [2] = Confirmatory screen NINDS Rhodamine qHTS for Zika virus inhibitors (AID 1347161); note: nearly all actives have a fitted effect of over 60% in size; note: potency is the fitted concentration of half-maximal effect
# Procedure, shortened: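 Percent inhibition, normalized to uninhibited and enzyme-free controls, is fitted to a 4-parameter Hill equation. Fluorescence change comes from a 15-min cleavage of 1.5 microM bis-peptide Rhodamine110 substrate by 25 nM linked NS2B-NS3 at room temperature.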
# [3] = test system: Zika virus NS2B-NS3 protease (linked); assay: 384 well plate NINDS AMC confirmatory qHTS for Zika virus inhibitors (AID 1347163); note: nearly all actives have a fitted effect of over 50% in size; note: potency is the fitted concentration of half-maximal effect
# Procedure, shortened: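 Linked protease 5/30/60 nM final; cpds up to 1 mM final, ~15 min preinc. Substrate Ac-VKTGKR-AMC 30 microM final. RT, dark, 25 min; FI ex 355/em 460; normalized to no-enzyme/no-inhibitor ctrls.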
# [4] = Confirmatory screen GU Rhodamine qHTS for Zika virus inhibitors qHTS (AID 1347157); note: nearly all actives have a fitted effect of over 70% in size
# Procedure, shortened: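 In dose–response format, inhibition of unlinked protease (25 nM) was measured with 1.5 microM bis-peptide Rhodamine110 substrate. Aprotinin served as the intraplate control.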
# [5] = Tertiary RLuc qRT-PCR qHTS assay for Zika virus inhibitors (AID 1347169); note: top concentration of the series differs between compounds; nearly all actives have a fitted effect of over 55% in size
# Procedure, shortened: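 Inhibition of ZIKV-RLuc replication in Vero cells, read as Renilla luminescence 1-1.5 hrs after live-cell substrate addition, following 48-72 hrs infection at MOI 1-2 in presence of compound.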
# [6] = biological target: Calcium and integrin-binding protein 1 (Homo sapiens) (UniProt Q99828); assay: Primary qHTS for Identification of Calcium Integrin Binding Protein 1 (CIB1) Competitor (AID 1508620);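 note: GST tagged CIB1 binding a fluorescein labelled alphaIIb integrin peptide tracer; top concentration of the series differs between compounds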
# Sequence of Calcium and integrin-binding protein 1 (Homo sapiens) (Q99828 whole entry, looked up): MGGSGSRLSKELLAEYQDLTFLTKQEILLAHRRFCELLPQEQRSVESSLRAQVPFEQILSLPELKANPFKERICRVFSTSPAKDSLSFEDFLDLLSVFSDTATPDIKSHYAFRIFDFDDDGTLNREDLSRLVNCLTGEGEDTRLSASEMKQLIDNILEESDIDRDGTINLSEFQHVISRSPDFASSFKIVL
# Procedure, shortened: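 CIB1-GST (1 uM final) and compound incubated 15 min at room temperature before adding FITC-alphaIIb peptide tracer (100 nM final). Competition for binding read by fluorescence polarization (ex 480, em 540) after another 15 min at room temperature.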
# [7] = Confirmation and Secondary Assay for Modulators of Hemoglobin Beta Chain Splicing at IVS2 654 locus (AID 910);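 note: HeLa cells stably carrying EGFP split by mutant beta-globin IVS2-654 intron; per-well total GFP intensity by laser scanning cytometry after 2-day treatment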
# Procedure, shortened: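 Readout: per-well total peak green fluorescence (488 nm ex, 500–520 nm em) from objects 5–250 µm, reflecting correct splicing of an EGFP-654 reporter. Compounds were applied for 2 days at 37 °C to overnight-plated HeLa EGFP-654 cells; controls were DMSO and 500 nM IVS2-654 PNA.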
# [8] = Confirmation and Secondary Assay for Modulators of Hemoglobin Beta Chain Splicing at IVS2 705 locus (AID 930);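 note: HeLa cells stably expressing the EGFP-705 splicing reporter; GFP fluorescence per well restored by corrected splicing of the IVS2-705 intron in EGFP; series mostly up to about 46 µM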
# Procedure, shortened: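 Assay measures total GFP intensity per well in HeLa EGFP-705 cells after 2 days with compound; mis-splicing normally truncates EGFP, so fluorescence indicates corrected splicing.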
# [9] = biological target: Ubiquitin carboxyl-terminal hydrolase 1 (Homo sapiens) (UniProt O94782); assay: Inhibitors of USP1/UAF1: Pilot qHTS (AID 504865);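 note: rhodamine fluorescence freed from ubiquitin-rhodamine substrate followed over time; top concentration of the series differs between compounds; nearly all actives have a fitted effect of over 35% in size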
# Sequence of Ubiquitin carboxyl-terminal hydrolase 1 (Homo sapiens) (O94782 whole entry, looked up): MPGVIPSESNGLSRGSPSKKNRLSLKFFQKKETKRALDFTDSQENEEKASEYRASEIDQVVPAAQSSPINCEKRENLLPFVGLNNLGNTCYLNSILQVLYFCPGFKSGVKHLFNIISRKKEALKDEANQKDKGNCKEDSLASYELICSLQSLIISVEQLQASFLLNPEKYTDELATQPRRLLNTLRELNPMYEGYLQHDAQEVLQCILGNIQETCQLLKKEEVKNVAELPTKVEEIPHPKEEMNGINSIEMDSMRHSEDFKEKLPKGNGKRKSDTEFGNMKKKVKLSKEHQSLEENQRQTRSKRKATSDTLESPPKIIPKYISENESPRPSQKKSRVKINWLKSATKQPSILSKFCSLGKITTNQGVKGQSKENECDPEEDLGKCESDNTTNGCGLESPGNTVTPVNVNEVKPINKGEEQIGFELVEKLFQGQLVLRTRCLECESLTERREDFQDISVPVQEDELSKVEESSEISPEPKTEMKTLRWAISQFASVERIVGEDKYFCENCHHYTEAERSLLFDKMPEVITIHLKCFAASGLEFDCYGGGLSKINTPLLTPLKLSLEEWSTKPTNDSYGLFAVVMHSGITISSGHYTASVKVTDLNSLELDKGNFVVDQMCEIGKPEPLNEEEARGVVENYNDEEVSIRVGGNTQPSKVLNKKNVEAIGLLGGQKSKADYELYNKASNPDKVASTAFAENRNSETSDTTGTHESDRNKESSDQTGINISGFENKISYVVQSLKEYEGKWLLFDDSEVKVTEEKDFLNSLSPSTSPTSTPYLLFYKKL
# Procedure, shortened: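 Enzyme-free wells gave the negative control, while test wells held 1nM USP1/UAF1 preincubated with compound for 15 min at room temperature. Ub-Rho at 150nM final started the reaction, and fluorescence at 480/540 nm was recorded kinetically.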
# [10] = test system: Zika virus NS2B-NS3 protease (linked construct); assay: 384 well plate NINDS Rhodamine confirmatory qHTS for Zika virus inhibitors (AID 1347164); note: nearly all actives have a fitted effect of over 65% in size; note: potency is the fitted concentration of half-maximal effect
# Procedure, shortened: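 Cleavage of Ac-LKRR-Rhodamine 110 (10 microM final) by linked protease (final 5, 30 or 60 nM) was followed as fluorescence at 485/538 nm after 25 min, room temperature, dark. Compounds preincubated ~15 min.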
# [11] = biological target: Cytochrome P450 2D6 (Homo sapiens) (UniProt P10635); assay: Cytochrome P450 family 2 subfamily D member 6 (CYP2D6) small molecule antagonists: luciferase biochemical (cell-free) qHTS assay (AID 1645840; active = well fitted curve in the direction sought with a large enough effect in the repeat runs; an effect the other way counts as inactive or inconclusive; note: potency is the fitted concentration of half-maximal effect; nearly all actives have a fitted effect of over 55% in size)
# Sequence of Cytochrome P450 2D6 (Homo sapiens) (P10635 whole entry, looked up): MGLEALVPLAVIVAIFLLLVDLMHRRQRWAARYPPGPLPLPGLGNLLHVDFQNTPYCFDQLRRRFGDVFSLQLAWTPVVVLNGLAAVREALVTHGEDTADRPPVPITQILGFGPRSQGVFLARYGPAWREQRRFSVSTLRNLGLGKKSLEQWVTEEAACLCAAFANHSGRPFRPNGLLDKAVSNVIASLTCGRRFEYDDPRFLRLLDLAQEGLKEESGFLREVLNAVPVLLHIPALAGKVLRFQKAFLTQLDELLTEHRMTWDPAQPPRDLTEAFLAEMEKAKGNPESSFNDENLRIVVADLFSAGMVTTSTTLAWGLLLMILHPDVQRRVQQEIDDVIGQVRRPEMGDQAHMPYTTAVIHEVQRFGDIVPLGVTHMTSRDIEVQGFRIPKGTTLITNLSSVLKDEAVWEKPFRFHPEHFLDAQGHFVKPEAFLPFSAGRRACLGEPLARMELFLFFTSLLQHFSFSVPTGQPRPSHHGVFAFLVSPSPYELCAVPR
# Procedure, shortened: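 P450-Glo luminescent screen: recombinant CYP2D6 enzyme–proluciferin substrate mix preincubated with compound 10 min at room temperature, then NADPH regeneration added for 1 h at room temperature. Detection reagent added for 20 min; luciferin light read as relative luminescence units.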
# [12] = biological target: Cytochrome P450 2C9 (Homo sapiens) (UniProt P11712); assay: Cytochrome P450 family 2 subfamily C member 9 (CYP2C9) small molecule antagonists: luciferase biochemical (cell-free) qHTS assay (AID 1645842; active = well fitted curve in the direction sought with a large enough effect in the repeat runs; an effect the other way counts as inactive or inconclusive; note: potency is the fitted concentration of half-maximal effect; nearly all actives have a fitted effect of over 55% in size)
# Sequence of Cytochrome P450 2C9 (Homo sapiens) (P11712 whole entry, looked up): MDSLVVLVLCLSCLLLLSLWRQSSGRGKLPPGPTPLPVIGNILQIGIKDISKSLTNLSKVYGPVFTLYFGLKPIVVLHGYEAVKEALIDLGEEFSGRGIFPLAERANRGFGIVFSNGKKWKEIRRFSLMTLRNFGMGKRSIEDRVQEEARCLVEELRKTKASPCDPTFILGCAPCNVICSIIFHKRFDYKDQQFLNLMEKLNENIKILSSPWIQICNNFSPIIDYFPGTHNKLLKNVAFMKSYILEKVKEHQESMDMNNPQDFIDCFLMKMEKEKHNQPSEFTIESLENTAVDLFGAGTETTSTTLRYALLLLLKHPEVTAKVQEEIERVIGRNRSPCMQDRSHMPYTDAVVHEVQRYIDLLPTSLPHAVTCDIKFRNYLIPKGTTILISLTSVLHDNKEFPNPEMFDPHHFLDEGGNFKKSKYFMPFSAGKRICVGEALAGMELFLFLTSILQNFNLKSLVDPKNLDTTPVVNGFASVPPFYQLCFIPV
# Procedure, shortened: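 Luminescence, after 20 min with luciferin detection reagent, reflected CYP2C9 turnover during a 1 h NADPH-driven reaction at 37C. Enzyme-substrate mix contained 0.4% bovine serum albumin and was preincubated with compound 10 min at room temperature.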
smiles,measurement,setting,value
CC(C)c1ccc(NC(=O)c2ccc3oc(=O)c(S(=O)(=O)c4ccc(F)cc4)cc3c2)cc1,Potency,Furin (Homo sapiens),inactive
same,Potency,[1],inactive
same,Potency,[2],56.2 µM (active)
same,Potency,[3],inactive
CCOC(=O)c1cccc(NC(=O)CSc2ncc3c(n2)-c2ccc(Cl)cc2N(Cc2ccccc2)S3(=O)=O)c1,Potency,Furin (Homo sapiens),inactive
same,Potency,[1],inactive
same,Potency,[2],44.7 µM (active)
same,Potency,[3],inactive
O=C(OCC#CCSc1nnc(-c2cccc3ccccc23)o1)c1ccc(OC(F)(F)F)cc1,Potency,Furin (Homo sapiens),46.9 µM (active)
same,Potency,[4],inactive
same,Potency,[2],inactive
same,Potency,[5],inactive
same,outcome,[6],inactive
O=C(OCC#CCSc1nnc(-c2cccc3ccccc23)o1)c1sc2ccccc2c1Cl,Potency,Furin (Homo sapiens),46.9 µM (active)
same,Potency,[4],inactive
same,Potency,[2],inactive
same,Potency,[5],inactive
same,outcome,[6],inactive
O=C(Nc1cccc(C(=O)OCc2cc(=O)n3nc(C4CC4)sc3n2)c1)c1ccc(F)cc1,Potency,Furin (Homo sapiens),inactive
same,Potency,[1],inactive
same,Potency,[2],31.6 µM (active)
same,Potency,[3],89.1 µM (active)
same,Potency,[5],inactive
O=C(OCC#CCSc1nnc(-c2ccccc2Cl)o1)c1ccc(F)cc1,Potency,Furin (Homo sapiens),inactive
same,Potency,[4],inactive
same,Potency,[2],inactive
same,Potency,[5],inactive
same,outcome,[6],inactive
O=C(COc1ccc(F)cc1)Nc1ccc(C(=O)OCc2cc(=O)n3nc(C4CC4)sc3n2)cc1,Potency,Furin (Homo sapiens),inactive
same,Potency,[4],inactive
same,Potency,[5],inactive
CC(C)c1nn2c(=O)cc(COC(=O)c3ccc(NC(=O)CCc4ccccc4)cc3)nc2s1,Potency,Furin (Homo sapiens),inactive
same,Potency,[4],inactive
same,Potency,[5],inactive
CCCCc1nn2c(=O)cc(COC(=O)c3cccc(NC(=O)c4cccc(Cl)c4)c3)nc2s1,Potency,Furin (Homo sapiens),29.6 µM (active)
same,Potency,[4],inactive
same,Potency,[5],inactive
NC(Cc1cc(I)c(Oc2ccc(O)c(I)c2)c(I)c1)C(=O)O (centres undefined),outcome,[7],inactive
same,outcome,[8],inactive
same,Potency,[9],inactive
same,Potency,Furin (Homo sapiens),inactive
same,Potency,[4],inactive
same,Potency,[5],inactive
CCOC(=O)c1ccc(NC(=O)Cn2nnc(-c3ccc(C(F)(F)F)cc3)n2)cc1,Potency,Furin (Homo sapiens),inactive
same,Potency,[4],inactive
same,Potency,[5],inactive
COc1ccc(C(=O)Nc2cccc(C(=O)OCc3cc(=O)n4c5c(sc4n3)CCCC5)c2)cc1,Potency,Furin (Homo sapiens),66.3 µM (active)
same,Potency,[4],inactive
same,Potency,[5],inactive
COc1ccc(NS(=O)(=O)c2ccc(NS(=O)(=O)c3ccc4c(c3)OCCO4)cc2)cc1,Potency,Furin (Homo sapiens),inactive
same,Potency,[3],355 µM (active)
same,Potency,[10],141 µM (active)
Cc1cccc(C)c1-n1c(SCC(=O)Nc2ccc(C(=O)O)cc2)nnc1-c1cccc([S+](=O)([O-])N2CCCC2)c1,Potency,Furin (Homo sapiens),inactive
same,Potency,[1],inactive
same,Potency,[3],70.8 µM (active)
same,Potency,[10],89.1 µM (active)
same,Potency,[5],inactive
CCOC(=O)c1ccc(NC(=O)CSc2nc(-c3ccc(F)cc3)cc(C(F)(F)F)c2C#N)cc1,Potency,Furin (Homo sapiens),inactive
same,Potency,[3],inactive
same,Potency,[10],inactive
CCOc1ccc(S(=O)(=O)Nc2cc3c(C(=O)OCc4ccccc4)c(C)oc3c3ccccc23)cc1,Potency,Furin (Homo sapiens),inactive
same,Potency,[1],inactive
same,Potency,[10],316 µM (active)
Cc1ccc(-c2nnc(Nc3ccc(Br)cc3)c3ccccc23)cc1S(=O)(=O)NCc1nc2ccccc2[nH]1,Potency,Furin (Homo sapiens),52.7 µM (active)
same,Potency,[1],inactive
same,Potency,[3],inactive
same,Potency,[10],inactive
same,Potency,[11],3.38 µM (active)
same,Potency,[12],0.849 µM (active)
CC(C)CN1CC(COc2ccc3ccccc3c2)Oc2ccnc(-c3ccc(OCC(=O)O)cc3)c2C1=O (centres undefined),Potency,Furin (Homo sapiens),inactive
same,Potency,[3],355 µM (active)
same,Potency,[10],39.8 µM (active)
same,Potency,[5],inactive
O=c1oc2ccc3ccccc3c2cc1-c1nnc(Nc2cc(C(F)(F)F)ccc2Cl)s1,Potency,Furin (Homo sapiens),inactive
same,Potency,[2],inactive
same,Potency,[5],inactive
CC(Oc1ccccc1)C(=O)Nc1ccc(C(=O)OCc2cc(=O)n3nc(C4CC4)sc3n2)cc1 (centres undefined),Potency,Furin (Homo sapiens),inactive
same,Potency,[3],inactive
same,Potency,[10],inactive
same,Potency,[5],inactive
O=S(=O)(Nc1ccc(O)c(Sc2nc3ccccc3s2)c1)c1cc(Cl)ccc1Cl,Potency,Furin (Homo sapiens),inactive
same,Potency,[2],22.4 µM (active)
same,Potency,[3],112 µM (active)
same,Potency,[10],44.7 µM (active)
same,Potency,[5],inactive
Cc1nn2c(=O)cc(COC(=O)c3ccc(NC(=O)c4ccc(C(C)(C)C)cc4)cc3)nc2s1,Potency,Furin (Homo sapiens),52.7 µM (active)
same,Potency,[2],39.8 µM (active)
O=C(O)COc1ccc(-c2nccc3c2C(=O)N(Cc2cccc(C(F)(F)F)c2)CC(COc2ccc4cnccc4c2)O3)cc1 (centres undefined),Potency,Furin (Homo sapiens),62.2 µM (active)
same,Potency,[10],35.5 µM (active)
same,Potency,[5],inactive
COc1cccc(C(=O)Nc2ccc(C(=O)OCc3cc(=O)n4nc(C5CC5)sc4n3)cc2)c1,Potency,Furin (Homo sapiens),41.8 µM (active)
same,Potency,[3],inactive
same,Potency,[10],inactive
Cc1ccc(OCC(=O)Nc2ccc(C(=O)OCc3cc(=O)n4nc(C5CC5)sc4n3)cc2)cc1,Potency,Furin (Homo sapiens),inactive
same,Potency,[5],inactive
CCC(C)CCCCC(=O)NC(CCNCS(=O)(=O)O)C(=O)NC(C(=O)NC(CCNCS(=O)(=O)O)C(=O)NC1CCNC(=O)C(C(C)O)NC(=O)C(CCNCS(=O)(=O)O)NC(=O)C(CCNCS(=O)(=O)O)NC(=O)C(CC(C)C)NC(=O)C(CC(C)C)NC(=O)C(CCNCS(=O)(=O)O)NC1=O)C(C)O (centres undefined) ({Octanoyl(6-Me)}-[ξDab(CH2SO3H)]T[ξDab(CH2SO3H)][Dab][ξDab(CH2SO3H)]LL[ξDab(CH2SO3H)][ξDab(CH2SO3H)]T; lactam 4-C; configuration not given here),Potency,Furin (Homo sapiens),inactive
same,Potency,[2],12.6 µM (active)
same,Potency,[3],25.1 µM (active)
same,Potency,[10],3.55 µM (active)
same,Potency,[5],inactive
Cc1cc(S(=O)(=O)Nc2ccc(C(=O)O)cc2)c(C)c(S(=O)(=O)c2ccc(Cl)cc2)c1,Potency,Furin (Homo sapiens),inactive
same,Potency,[1],inactive
same,Potency,[2],44.7 µM (active)
same,Potency,[10],141 µM (active)
same,Potency,[5],inactive
CCCCc1nn2c(=O)cc(COC(=O)c3ccc(NC(=O)CCc4ccccc4)cc3)nc2s1,Potency,Furin (Homo sapiens),inactive
same,Potency,[1],inactive
same,Potency,[10],25.1 µM (active)
same,Potency,[5],inactive
